Experimental findings from PubChem BioAssay AID686978 (National Center for Advancing Translational Sciences (NCATS), 2013) are described below.

Among all 420,000 compounds or so, about 64,000 (15%) were called active. Inconclusive results (about 27%) are left out. Calls come from the whole dose curve; as a rule, active = well fitted inhibition curve with a large enough effect; inconclusive = small, poorly fitted or top-dose-only effect; inactive = flat fitted curve, though single readings scatter. The list is a sample of the results. Entries that show only a call come without a potency.
Potency is the fitted concentration of half-maximal effect.

The nature of this test: qHTS for Inhibitors of human tyrosyl-DNA phosphodiesterase 1 (TDP1): qHTS in cells in absence of CPT. Note: nearly all actives have a fitted effect of over 55% in size. The following applies: DT40 Tdp1-/- hTDP1 cells, no CPT, ATP luminescence, 48 h; activity change, negative = growth inhibition: at 46.2 µM (top of the series). In a few lines: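 Growth kinetics read by CellTiter-Glo luminescence after ≥48 hr at 37 °C. Cells: DT40 Tdp1-/- stably carrying human TDP1, 400 per well, compound exposure in the absence of CPT (DMSO vehicle).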
Regarding `CCc1ccc(CNC(=O)CCc2nc(-c3cccs3)no2)cc1`, the Potency entry is “inactive”.

On to `Cc1cc2c(cc3c(SCc4nc(-c5ccccc5)oc4C)nnc(C)n32)o1`, for which the Potency is 16.4 µM (active).

Turning to `Cc1ccc(N(Cc2ccc(C(=O)Nc3ccccc3C(=O)NCc3ccco3)cc2)S(C)(=O)=O)cc1C`, the Potency was 18.4 µM (active).

As for `COc1ccc(-c2cc(C(F)(F)F)nc(S(C)(=O)=O)n2)cc1OC`, the Potency was 5.17 µM (active).

With `CC(C)=CCc1ccc(O)c(=O)cc1C(C)C`, the Potency is 20.6 µM (active).

On to `CC(C)CNS(=O)(=O)c1ccc(OCC(=O)Nc2ccc3c(c2)OCO3)c(Cl)c1`, for which the Potency entry is “inactive”.

In the case of `COc1ccc(N2CCN(C(=O)CNS(=O)(=O)c3ccc(C)c(C)c3)CC2)cc1`, the Potency result was “inactive”.

Turning to `CCCCN(C(=O)CSCc1ccc(C)cc1)c1c(N)n(Cc2ccccc2)c(=O)[nH]c1=O`, the Potency was 25.9 µM (active).

As for `CCN(CC(=O)Nc1c(F)cccc1F)C(=O)c1ccc(S(=O)(=O)N2CCCCC2)cc1`, the Potency entry was “inactive”.

Consider `CCOC(=O)c1ccc(NC(=O)c2c(N)n(C)c(=O)[nH]c2=O)cc1`, for which the Potency entry was “inactive”.

As for `O=S(=O)(NC(=S)Nc1ccccc1)c1ccc(F)cc1`, the Potency result is “inactive”.

On to `CNC(=O)NCCN1CCCC1=O`, for which the Potency entry was “inactive”.

As to `O/N=C(\c1ccc2c(c1)OCCO2)C1CCCCC1`, the Potency result is “inactive”.

`CC(C)C[C@H]1CNC(=O)C(=O)N1C[C@@H]1CCCN1C[C@H](Cc1ccccc1)N1C[C@H](CC(C)C)N(CC2CCCCCC2)C(=O)C1=O`: the Potency result is “inactive”.

For the compound `NC(=O)c1c(NC(=O)c2ccccc2)sc2c1CCCC2`, the Potency result is “inactive”.

Take `CCCc1cc(=O)n2[nH]c(C)c(-c3ccc(Cl)cc3)c2n1`: the Potency is 14.6 µM (active).

Regarding `C=CCNC(=O)C12CC3CC(C1)CC(C(=O)NCC=C)(C3)C2`, the Potency result was “inactive”.

For the compound `COc1ccc(CCNC(=O)COC(=O)c2ncc(Cl)c(Cl)c2Cl)cc1OC`, the Potency result was “inactive”.

Regarding `COc1cccc(N2CCN(C(=O)CCCCCn3c(=O)[nH]c4ccccc4c3=O)CC2)c1`, the Potency is 20.6 µM (active).

`CCCCCCNCCn1cnc2c(N)ncnc21`: the Potency entry is “inactive”.

Take `CCc1nn(CC(=O)N2CCN(CC)CC2)c(=O)c2cccn12`: the Potency entry was “inactive”.

For the compound `S=C(NCc1ccc2c(c1)OCO2)NCc1ccco1`, the Potency entry is “inactive”.

For `Cc1n[nH]c(=O)c2c(NC(=O)COC(=O)c3ncc(Cl)c(Cl)c3Cl)oc(C)c12`, the Potency result was “inactive”.

Consider `COc1ccc(CN2CC[C@H]3C=CC[C@@H](C(=O)N4CCOCC4)[C@H]3C2=O)cc1OC`, for which the Potency result is “inactive”.

For the compound `Cn1c(SCC(=O)Nc2cccc(NC(=O)c3cccs3)c2)nnc1-c1ccncc1`, the Potency entry is “inactive”.

As for `CCOc1ccc2nc(N(CCN(C)C)C(=O)c3ccc4ccccc4c3)sc2c1`, the Potency result was “inactive”.

Regarding `Cc1cccn2c(CN(C)C3CCCc4ccccc43)c(C(=O)N3CCOCC3)nc12` (configuration not stated), the Potency is 18.4 µM (active).

For the compound `O=c1[nH]c2cccnc2n1-c1ccc([N+](=O)[O-])cc1`, the Potency entry was “inactive”.

On to `CN(CCc1ccccn1)C(=O)c1ccc(OC2CCN(Cc3ccccn3)CC2)cc1`, for which the Potency entry was “inactive”.

For `COc1ccccc1C(=O)N/C(=C/c1ccco1)C(=O)Nc1ccc(C(=O)O)cc1`, the Potency result is “inactive”.

Regarding `Cc1ccc(Cn2nnc3c(=O)n(CC(=O)N4CCCCC4)cnc32)cc1`, the Potency result was “inactive”.

Take `CC(=O)Nc1ccc(-c2cn3cccnc3n2)cc1`: the Potency result is “inactive”.

`CCOC(=O)C1=C(O)CSC1=Nc1cccc(Cl)c1`: the Potency result was “inactive”.

Consider `CCn1c(=O)cc(SCC(=O)NCc2ccc3c(c2)OCO3)c2ccccc21`, for which the Potency result was “inactive”.

Regarding `C=CCN(CC=C)CCOc1ccccc1[N+](=O)[O-]`, the Potency entry is “inactive”.

As for `COc1cccc(-n2c(N)cc(=O)nc2SCC(=O)Nc2cc(C)on2)c1`, the Potency result is “inactive”.

With `CCN(C(=O)C1CCCN(c2nc(-c3ccc(OC)cc3)no2)C1)c1ccc(OC)cc1` (configuration not stated), the Potency is 20.6 µM (active).

In the case of `Cn1cc(CCC(=O)NCc2ccc3c(c2)OCO3)c2ccccc21`, the Potency entry was “inactive”.

In the case of `CCc1nnc(NC(=O)CCC(=O)O)s1`, the Potency result is “inactive”.

For the compound `CCOc1cc(/C=N/NC(=O)c2c(C)nc3ccc(Cl)cn23)ccc1O`, the Potency is 8.2 µM (active).

With `Cc1cc(C)nc(N/N=C/c2ccc([N+](=O)[O-])o2)n1`, the Potency was 16.4 µM (active).

On to `CCCS(=O)(=O)Nc1ccc(-c2cn3c(n2)SCC3)cc1`, for which the Potency result is “inactive”.

Regarding `O=C(O)c1cc2c(cc1NC(=O)c1c(F)cccc1Cl)OCCCO2`, the Potency entry was “inactive”.

As to `CCc1nonc1NC(=O)c1oc2ccc(Cl)cc2c1C`, the Potency result is “inactive”.

For the compound `CCOC(=O)N1CCC(NC(=O)Cn2cc3c(n2)CCCCC3)CC1`, the Potency entry is “inactive”.

Regarding `c1ccc(-c2ccnc3nc(-n4cccc4)nn23)cc1`, the Potency result was “inactive”.

For `CN(C)C(=O)c1ccc(-c2cncnc2NC2CCNCC2)cc1`, the Potency entry is “inactive”.

In the case of `CCc1nc(N2CCN(C(C)=O)CC2)c2c3c(sc2n1)CCCC3`, the Potency entry is “inactive”.

With `CCOC(=O)N1CCN(C(=O)C(=O)Nc2sc3c(c2C#N)CC(C)(C)OC3)CC1`, the Potency entry is “inactive”.

`CN(c1ccccc1)S(=O)(=O)c1ccc2[nH]c(=O)[nH]c2c1`: the Potency result was “inactive”.

`NC(=O)C1CCN(C(=O)c2cn(-c3ccccc3)nc2-c2cccnc2)CC1`: the Potency entry was “inactive”.

For the compound `COc1ccc2c(c1)CCCO[C@]21O[C@H](CCO)C[C@H](O)[C@H]1O`, the Potency entry is “inactive”.

With `CCOc1ccccc1N(C)C(=O)c1cc2c(s1)-c1ccccc1OC2`, the Potency was 16.4 µM (active).

For `Cc1ccc(C)c(NC(=O)C2CC(=O)N(C(C)C)C2)c1` (configuration not stated), the Potency entry is “inactive”.

Regarding `O=C1/C(=C/c2ccc3c(c2)OCO3)Oc2cc(OCC(=O)N3CC(O)C[C@H]3C(=O)O)ccc21` (some centres not stated), the Potency entry was “inactive”.

As to `Clc1ccc(-c2nnc(-c3ccccc3)nc2N2CCSCC2)cc1`, the Potency was 14.6 µM (active).

As to `COc1ccnc(Oc2ccccc2)c1-c1ncn[nH]1`, the Potency entry is “inactive”.

Turning to `Cn1c(=O)c2sccc2n2c(CCC(=O)NCc3ccccc3Cl)nnc12`, the Potency entry was “inactive”.

For the compound `O=C(Nc1nnc(CCN2CCCCC2)s1)c1cccc(Cl)c1`, the Potency entry was “inactive”.

Regarding `COCCN(C(=O)C(C)N1C(=O)c2ccccc2C1=O)c1c(N)n(CC(C)C)c(=O)[nH]c1=O` (configuration not stated), the Potency entry was “inactive”.

`CC(NC(=O)COc1ccc(-c2ccccc2)cc1)C1CCCO1` (configuration not stated): the Potency was 11.6 µM (active).

In the case of `COc1ccccc1Nc1nc(N)nc(CSC(=S)N2CCOCC2)n1`, the Potency entry is “inactive”.

As for `Cc1ccnc(NC(=O)c2ccc(Cl)c([N+](=O)[O-])c2)c1`, the Potency entry is “inactive”.

As to `Cc1ccc(/C=N/NC(=S)NC2CCCCC2)o1`, the Potency was 4.11 µM (active).

As to `C/C(CC(=O)Nc1ccc(Cl)cc1)=N\NC(=O)C(=O)NCCO`, the Potency entry is “inactive”.

For the compound `O=S(=O)(Nc1ccccc1)c1ccc(NS(=O)(=O)c2cccs2)cc1`, the Potency result is “inactive”.

Take `CCn1c(SCC(=O)NNC(=O)c2ccc(OC)cc2)nnc1C(C)C`: the Potency is 20.6 µM (active).

`COC(=O)[C@]12CCCCC=C1N(CCC1=CCCCC1)C(=O)[C@H](CC(=O)NCC1CCCCC1)C2`: the Potency is 23.1 µM (active).

Consider `O=C(COC(=O)C1CC2C=CC1C2)Nc1ccccc1` (configuration not stated), for which the Potency entry is “inactive”.

In the case of `CCOC(=O)N1CCN(C(=O)c2cc3c(-c4ccc(Cl)cc4)nn(C)c3s2)CC1`, the Potency is 11.6 µM (active).

On to `CCc1ccccc1NC(=O)c1cc(-c2ccc3c(c2)OCO3)on1`, for which the Potency entry was “inactive”.

`COc1cc(NC(=O)c2cccs2)ccc1NC(=O)c1ccccc1Cl`: the Potency entry is “inactive”.

Regarding `Cc1ccc(CN2CCCOCCS2(=O)=O)cc1`, the Potency result is “inactive”.

Turning to `COc1ccccc1OCc1ccc(C(=O)N2CCN(C)CC2)o1`, the Potency entry is “inactive”.

As for `CCOc1ccccc1C(=O)NC1(C(F)(F)F)C(=O)Nc2c1c(=O)[nH]c(=O)n2-c1ccc(F)cc1` (configuration not stated), the Potency entry was “inactive”.

For the compound `Cc1cccc(-n2ncc(C(=O)N3CCC(C)CC3)c2C2CCN(C(=O)OC(C)(C)C)CC2)c1`, the Potency entry was “inactive”.

As to `O=C(Nc1c2c(nn1-c1ccccc1)CS(=O)(=O)C2)C1CCCC1`, the Potency result was “inactive”.

`CC1(C(=O)NS(=O)(=O)c2cccc(F)c2)CCN1C(=O)Cc1ccc(Cl)cc1Cl` (configuration not stated): the Potency result was “inactive”.

`CC(C)(C)NC(=O)NC(=O)COC(=O)C1c2ccccc2Oc2ccccc21`: the Potency result is “inactive”.

As to `NNC(=O)c1cnn(-c2ccccc2)c1C(F)(F)F`, the Potency result was “inactive”.

For `Cn1cc(S(=O)(=O)NC(c2ccccc2)c2ccccc2)c(=O)n(C)c1=O`, the Potency entry is “inactive”.

Regarding `O=C(Nc1ccccc1)N1CCC(C(=O)N2CCN(Cc3ccccc3)CC2)CC1`, the Potency result was “inactive”.

Take `Cc1ccc(-c2cc(=O)c3ccc(F)cc3[nH]2)cc1`: the Potency was 13 µM (active).

Consider `COc1ccccc1NC(=S)NC(=O)C(C)C`, for which the Potency result is “inactive”.

In the case of `Cc1ccc(S(=O)(=O)NCCc2nnc3ccc(SCc4cccnc4)nn23)cc1`, the Potency result is “inactive”.

Regarding `COc1cc(C(=O)N(Cc2ccc(N(C)C)cc2)C2CCS(=O)(=O)C2)cc(OC)c1OC` (configuration not stated), the Potency entry is “inactive”.

Turning to `COc1ccc(NC(=O)C2Cc3c(-c4ccc(Cl)cc4)ccnc3O2)cc1` (configuration not stated), the Potency was 13 µM (active).

`Nc1ccn(CC(=O)N2CCN(c3ccccn3)CC2)c(=O)n1`: the Potency entry was “inactive”.

In the case of `CN(C)CCNC(=O)Nc1cccc(Cl)c1Cl`, the Potency entry is “inactive”.

For the compound `O=C(COc1ccccc1F)OCc1cc(=O)n2nc(C3CCCCC3)sc2n1`, the Potency result is “inactive”.

`O=C(OC12CC3CC(CC(C3)C1)C2)c1ccc(NCc2cc(O)ccc2O)cc1`: the Potency was 1.64 µM (active).

As for `Cc1ccc(S(=O)(=O)N2CCC(C(=O)N[C@@H](C)C(=O)NCc3ccccc3)CC2)cc1`, the Potency entry is “inactive”.

As to `CN(CC(=O)NCc1ccncc1)S(=O)(=O)c1ccc(Br)cc1`, the Potency entry was “inactive”.

`Cc1ccc(NC(=O)C(Cc2ccccc2)NS(=O)(=O)c2ccc3c(c2)oc(=O)n3C)cc1C` (configuration not stated): the Potency result is “inactive”.

Regarding `O=C(NCc1cccnc1)Nc1cccc(NC(=O)NCc2cccnc2)c1F`, the Potency entry is “inactive”.

`CCC1(C)CC(=O)NC1=O` (configuration not stated): the Potency entry is “inactive”.

For the compound `O=C(CN1CCN(c2ccc(O)cc2)CC1)Nc1ccc(-c2ccccc2)cc1`, the Potency result is “inactive”.
